MEX-5 binding – C. elegans MEX-5 TCR-2 RNA binding activity; AID 1832; Q9XUB2; 0.38% of 300,000 active; activity score (negative = inhibition of binding), % at 10 µM; MEX-5/FITC-TCR2 RNA binding, fluorescence polarization; hits give low values;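 active = inhibition past about -25% in most replicates, and total fluorescence under double the plate's negative control median, limit read from the data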;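 note: 0% = DMSO and -100% = 5 µM competing unlabeled TCR2 RNA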
Target sequence (Q9XUB2 whole entry, looked up): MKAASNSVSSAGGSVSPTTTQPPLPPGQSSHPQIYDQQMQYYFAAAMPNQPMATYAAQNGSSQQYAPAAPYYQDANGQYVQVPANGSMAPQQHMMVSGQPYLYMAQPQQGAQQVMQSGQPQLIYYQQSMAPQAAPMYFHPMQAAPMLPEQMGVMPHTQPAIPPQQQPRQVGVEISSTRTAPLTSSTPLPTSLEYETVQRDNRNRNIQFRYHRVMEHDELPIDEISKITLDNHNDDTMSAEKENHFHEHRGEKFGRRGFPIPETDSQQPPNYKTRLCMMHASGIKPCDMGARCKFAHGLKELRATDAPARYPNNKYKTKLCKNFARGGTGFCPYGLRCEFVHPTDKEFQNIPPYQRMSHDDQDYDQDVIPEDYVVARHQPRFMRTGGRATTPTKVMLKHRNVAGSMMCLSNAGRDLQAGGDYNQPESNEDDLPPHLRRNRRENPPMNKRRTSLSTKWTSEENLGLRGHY
eLon inh – E. coli protease La inhibition; inhibition, % at 7.94 µM; AID 602123; purified E. coli Lon protease, fluorescence polarization; 0.42% of 360,000 active; in the data active = inhibition above about 13%, passing the limit was not always enough;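 note: 0% = enzyme with probe and DMSO and 100% = no enzyme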
MCL1 BIM primary – MCL1-BIM-BH3 interaction inhibition (human). inhibition, % at 10.9 µM. Q07820. 0.68% of 320,000 active. GST-MCL1 / FITC-Bim-BH3 fluorescence polarization;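 active = inhibition above the mean inhibition of all tested compounds plus 3 SD, set per campaign, cut at about 40% in these data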;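 note: 0% = DMSO wells and 100% = unlabeled Bim-BH3 peptide control; higher means more loss of mP so more displacement of Bim peptide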
Bcl-xL primary – Bcl-xL (human) inhibition. Q07817. GST-Bcl-xL / FITC-Bim BH3 peptide fluorescence polarization. inhibition, % at 10.9 µM. 0.7% of 320,000 active. AID 2129;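 active = inhibition above the mean of all tested compounds plus 3 SD, cutoff set per campaign, cut at about 30% in these data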;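 note: 0% = DMSO wells and 100% = unlabeled Bim-BH3 peptide competitor; inhibitors lower millipolarization by displacing the labeled peptide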
GLD-1 TGE inh – GLD-1-TGE RNA interaction inhibition (C. elegans). Q17339. purified GLD-1 + fluorescein TGE RNA, fluorescence polarization. inhibition, % at 5.96 µM. 0.44% of 320,000 active;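 active = percent inhibition above a per-plate cutoff, the plate mean of test compounds plus 3 SD, cut at about 30% in these data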;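 note: 0% = DMSO wells with GLD-1 and probe and 100% = wells lacking GLD-1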
eLon confirm – E. coli Lon inhibition confirmation; 31% of 1,400 active; purified E. coli Lon, fluorescence polarization; shares compounds with eLon inh; AID 602230; inhibition, % at 7.94 µM; in the data active = inhibition above about 16%;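 note: 0% = enzyme with probe and DMSO and 100% = no enzyme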
* = called active by the depositor; x = not tested or not shown. Sampled rows, rich in hits. Any-hit rate of the full collection: about 1.4%.

SMILES	MEX-5 binding	eLon inh	MCL1 BIM primary	Bcl-xL primary	GLD-1 TGE inh	eLon confirm
CCOC(=O)c1ccc(NC(=O)CSc2nnc(C)n2-c2ccccc2)cc1	-1	14*	11	5	0	8
CCCCCCCCN1C(=O)[C@H](CC(=O)NCc2cccc3ccccc23)C[C@@]2(C(=O)OCC)CCCC=C12	x	-1	x	x	x	x
O=C1ON=C(c2ccccc2)/C1=C/c1cccnc1	x	17*	x	x	x	3
O=C(Cc1coc2cc(O)ccc12)N1CCN(S(=O)(=O)c2ccc(Br)cc2)CC1	x	-6	x	x	x	x
CCOC(=O)C1CCCN(C(=O)c2ccc(S(=O)(=O)Nc3ccccc3OC)cc2)C1 (stereo unspecified)	x	21*	2	3	4	-11
CCCCC1=CC2=CC(=O)C(C)(OC(=O)CC)C(=O)C2=CN1c1ccc(OC)cc1 (stereo unspecified)	-3	5	4	10	12	x
CC1CC(=O)c2cnc(NCC3CCCO3)nc2C1 (stereo unspecified)	-3	16*	18	14	15	-1
Nc1ccccc1C(=O)NN=Cc1cccnc1	x	21*	x	x	x	-10
COC(=O)c1ccc(=O)n(Cc2ccc3c(c2)OCO3)c1	-1	21*	-4	4	-4	-7
CCN(CC)C(=O)Cn1cc(C(=O)C(=O)Nc2ccc3c(c2)OCO3)c2ccccc21	x	4	x	x	x	x
CCCCn1nnnc1C(c1ccccc1)N1CCN(CCN2CCOCC2)CC1 (stereo unspecified)	x	15*	x	x	x	0
COc1ccc(-c2cc(C(=O)NCc3ccc(C(F)(F)F)cc3)[nH]n2)c(C)c1	x	-4	x	x	x	x
O=C(O)CCC1(C(=O)O)OCCc2ccccc21 (stereo unspecified)	0	17*	-2	3	1	-2
Cc1cccc(NC(=O)NCc2ccc3c(c2)cc(C)n3C)c1	0	30*	7	8	16	13
COc1cccc(S(=O)(=O)Nc2ccc3c(c2)[C@H]2C[C@H](CC(=O)N[C@@H](C)c4ccccc4)O[C@H](CO)[C@H]2O3)c1	x	3	x	x	x	x
CC(C)Cc1nnc(NC(=O)CCC(=O)N2CCC(C)CC2)s1	0	-6	-3	7	3	x
Cc1cc2cc3c(=O)[nH]c(=O)cc-3n(CC(O)C(O)C(O)CO)c2cc1C (stereo unspecified)	x	87*	x	x	x	91*
CCCc1ccc2oc(C(=O)NCCc3cnn(C)c3)c(C)c2c1	-3	19*	3	4	7	-3
O=C1N=C(N2CCN(c3cccc4ccccc34)CC2)S/C1=C/c1cccs1	2	2	2	-1	5	x
CCNC(=S)N=Nc1c(O)[nH]c2ccc(C(C)C)cc12	-3	23*	13	6	13	20*
Cc1ccc(-n2c(C)cc(C(=O)Cn3nc(C(=O)O)c4ccccc4c3=O)c2C)cc1	0	51*	-16	-1	-4	-4
CCOC(=O)C1Nc2c(F)cc(C)cc2C2C=CCC12 (stereo unspecified)	-4	x	36	14	-6	x
O=C(Nc1ccccc1OC(F)F)c1ccc(N2CCCC2=O)cc1	x	-6	x	x	x	x
COc1ccccc1NC(=O)c1ccc(-c2nn(C)c(=O)c3ccccc23)cc1	-1	-6	-2	6	0	x
CC1(C(=O)NS(=O)(=O)c2cccc(C#N)c2)CCN1C(=O)CCC1CCCC1 (stereo unspecified)	x	-9	x	x	x	x
SMILES	MEX-5 binding	eLon inh	MCL1 BIM primary	Bcl-xL primary	GLD-1 TGE inh	eLon confirm
COc1cccc(N=C2NC(=O)/C(=C/c3cc([N+](=O)[O-])ccc3O)S2)c1	-2	-34	-55	-19	-8	x
Cc1ccccc1C(=O)Nc1nnc(CC(=O)N/N=C/c2ccco2)s1	-2	-1	9	2	1	x
O=C(O)CC/C(=C\c1ccc2c(c1)OCO2)c1nc2ccccc2s1	-4	26*	9	13	28	-17
CC(C)Oc1cccc(NC(=O)C2(C)CCN2C(=O)C(C)C)c1 (stereo unspecified)	x	-7	x	x	x	x
CN(Cc1ccccc1)C(CNS(=O)(=O)c1ccccc1)c1ccccc1 (stereo unspecified)	x	2	x	x	x	x
O=C(OC(C(=O)Nc1ccc(Cl)cc1C(F)(F)F)c1ccccc1)C1=COCCO1 (stereo unspecified)	x	6	-5	-2	-1	x
COc1ccc(CCN2C(=O)CC(N3CCOCC3)C2=O)cc1 (stereo unspecified)	1	-6	3	2	-4	x
COc1ccc([N+](=O)[O-])cc1NC(=O)C(C)c1ccccc1 (stereo unspecified)	-2	22*	9	1	2	-1
Nc1scc2c(C(=O)N/N=C/c3ccc(Cl)cc3)nn(-c3ccccc3)c(=O)c12	-4	15*	40*	43*	11	17*
CC(C)(CNC(=O)c1ccc(S(=O)(=O)Nc2cccc(C(F)(F)F)c2)cc1)N1CCOCC1	x	-4	6	2	10	x
O=C1CN(C(=O)CN2CCN(S(=O)(=O)c3ccccc3F)CC2)c2ccccc2N1	x	2	x	x	x	x
Cc1ccc(C(=O)NC(=S)NNS(=O)(=O)c2ccc(C)cc2)cc1	-2	20	1	-2	6	x
CCOC(=O)C1CCN(C(=O)C(=O)c2cn(CC(=O)N3CCCCCC3)c3ccccc23)CC1	-1	14	3	11	10	x
C[C@H]1C=C(C(=O)NCc2nc3ccccc3[nH]2)O[C@@H](OCCCCO)C1	0	-10	8	5	1	x
CCCc1cc(=O)oc2c(CN3CCCC3)c(O)ccc12	-1	-7	-1	3	-1	x
CCOC(=O)N1CCN(Cc2ccccc2F)CC1	0	-2	-3	2	11	x
CC1=C(C(=O)N2CCOCC2)CC(CC(=O)NCCCCc2ccccc2)C(=O)N1Cc1ccc(F)cc1 (stereo unspecified)	x	-5	x	x	x	x
O=C(c1[nH]c(C(F)(F)F)nc1-c1ccccc1)N1CCN(c2ccc(C(F)(F)F)cn2)CC1	x	-7	x	x	x	x
CCCCCCCCN1C(=O)[C@H](CC(=O)N2CCOCC2)C[C@@]2(C(=O)OC)CCCCC=C12	x	4	x	x	x	x
COC(=O)c1[nH]c2cccc(OC)c2c1NC(=O)CCN1CCN(c2ccccc2OC)CC1	0	21*	9	-12	-4	6
Cc1cscc1-c1ccc(C(=O)Nc2c(C)cccc2C)o1	x	1	x	x	x	x
Cc1cc2cc(CNC(=O)c3ccc(S(=O)(=O)N(C)C)cc3)ccc2n1C	-4	26*	11	10	14	6
CCOC(=O)C1CCCN(C(=O)c2ccc(F)c(Cl)c2)CC1 (stereo unspecified)	x	-5	x	x	x	x
CC1(CCC(=O)N2CCCC(N3CCN(c4ccc(F)cc4)CC3)C2)CC1 (stereo unspecified)	1	13*	3	-1	2	-7
COc1ccc(C(C)=O)cc1CSc1nnc(-c2ccncc2)o1	3	93*	2	1	-5	-22
Cc1cc(C)n(C(C)Sc2ccccc2)n1 (stereo unspecified)	2	-4	5	5	9	x
Cn1c(-c2ccc(F)cc2)cnc1SCC(=O)N1CCCc2ccccc21	0	19*	-9	4	3	2
